Source: PubChem BioAssay AID1347076 (National Center for Advancing Translational Sciences (NCATS), 2019)
About 13,000 (3.2%) of roughly 400,000 compounds were called active. Inconclusive results (about 18%) are left out. For the sample, actives were picked, then their nearest neighbours and some compounds at random. Unmarked numbers belong to inactive results. The call rests on the fitted dose curve; in most records, active means well fitted cell-killing curve with a large enough effect; inconclusive means small, poorly fitted or top-dose-only effect, or effect the other way; inactive means flat fitted curve, though single readings scatter.

Test: qHTS assay for MDR1-selective chemotherapeutics: Primary screen using the drug-selected MDR subline cells KB-V1; further: nearly all actives have a fitted effect of over 60% in size
Conditions: KB-V1 MDR cells viability, CellTiter-Glo, 72 h; series mostly up to 46.1 µM; activity change, negative = cytotoxicity: at the top concentration
Excerpt: A prime difficulty in effectively treating cancer is the development of cellular resistance to multiple structurally unrelated anticancer drugs, a phenomenon known as multidrug resistance (MDR). […] Numerous strategies to overcome P-gp-mediated MDR have been explored, including the design of drugs that evade recognition and efflux, and development of inhibitors to block efflux and restore drug accumulation. […] An alternative approach is to exploit resistance by identifying drugs that target MDR cells over the non-resistant parental cells from which they were selected. […] The development of MDR1-selective agents represents a new strategy for resolving multidrug resistance, as it remains a long-standing clinical challenge for cancer chemotherapy.
Our goal is to identify compounds that selectively kill P-gp-expressing MDR cells. We will identify MDR1-selective compounds by comparing toxicity of compounds in the screening library against parental, drug-naive (KB-3-1) adenocarcinoma cells as well as their drug-selected MDR sub-line (KB-V1). The differential toxicity of compounds against these two cell lines will be used to identify MDR1-selective compounds, whose cytotoxicity is potentiated, rather than diminished, by P-gp expression. This assay will be utilized to conduct a quantitative high-throughput screen (qHTS) in collaboration with the NIH Chemical Genomics Center to identify selective agents, and probe hits arising from the screen will be validated using secondary assays and characterized through a well-established follow-up research program. This screen was run against the entire NCGC library collection of about 400,000 compounds.
NIH Molecular Libraries Probe Production Network [MLPCN]
NIH Chemical Genomics Center [NCGC]
PI: Michael Gottesman, National Cancer Institute, NIH
Briefly, 5 microL of media containing either KB-V1 cells (columns 1-2, 4-48) are dispensed into Greiner white, treated solid-bottom 1536-well assay plates (media-only control is added to column 3). Compounds are then transferred via Kalypsys pin tool equipped with 1536-pin array (10 nL slotted pins, V&P Scientific, San Diego, CA). Following addition of compound, the plates are incubated at 37 degrees C for 72 hours. CellTiter-Glo (2.5 µL/well) is then added, and the plates are read in a ViewLux reader (Perkin-Elmer, clear luminescence filter, 1 second exposure, 1x binning) following a 10 minute incubation. All cells are dispensed in DMEM phenol-red free media containing 10% FBS.
Library plates were screened starting from the lowest and proceeding to the highest concentration. Vehicle-only plates, with DMSO being pin-transferred to columns 5-48, will be inserted uniformly at the beginning and the end of each library in order to monitor and record any shifts in the background, which can be affected by reagent dispensers or loss in enzyme activity over time. Screening data will be corrected, normalized, and concentration-effect relationships will be derived by using publicly-available NCGC, NCATS curve fitting algorithms (http://ncgc.nih.gov/pub/openhts).
On the % scale 0 is the no-effect control and ±100 the full control effect; potency means the concentration at half of the fitted maximal effect.

Q: Which “activity change, negative = cytotoxicity” value does the source give for `C[C@@H]1CN([C@H](C)CO)C(=O)CCCn2cc(nn2)CO[C@H]1CN(C)S(C)(=O)=O` here?
A: -10.7%

Q: Which “activity change, negative = cytotoxicity” value does the source give for `CSc1ccc(CNC(=O)C2(C)CCCN2C)cc1` (stereo not given) here?
A: -2.64%

Q: Which “activity change, negative = cytotoxicity” value does the source give for `CCCCc1nc2ccc(F)cc2cc1C` here?
A: -2.71%

Q: With `CC(=O)NC(=S)NNC(=O)c1ccc(Br)cc1` as the compound, how does the “activity change, negative = cytotoxicity” value read?
A: -2.46%

Q: With `CCN(CC)S(=O)(=O)c1cccc(NC(=O)c2ccc(S(=O)(=O)N3CCCC3)cc2)c1` as the compound, how does the “activity change, negative = cytotoxicity” value read?
A: -0.979%

Q: For `O=C(CCn1c(SCC(=O)c2ccccc2)nc2ccccc2c1=O)NCc1ccc(F)cc1`, which Potency is on record?
A: 7.31 µM (active)

Q: For `C=C1C(=O)OC2C1CCC(C)=CCCC1(C)OC21` (stereo not given), which “activity change, negative = cytotoxicity” value is on record?
A: -25.5%

Q: Which “activity change, negative = cytotoxicity” value does the source give for `CC(Oc1ccc(Br)cc1)C(=O)NC1CCCCCC1` (stereo not given) here?
A: -11%

Q: For `Cc1ccc(C(=O)Nc2ccc(OCc3cc(=O)n4c5c(sc4n3)CCCC5)cc2)cc1`, which “activity change, negative = cytotoxicity” value is on record?
A: -2.43%

Q: With `COc1cccc(NC(=O)C2CCN(c3cc(C)nc4c(-c5ccc(Cl)cc5)c(C)nn34)CC2)c1` as the compound, how does the “activity change, negative = cytotoxicity” value read?
A: -8.13%

Q: With `CSc1nc(Nc2ccc(F)cc2)cc(-c2ccccc2)n1` as the compound, how does the “activity change, negative = cytotoxicity” value read?
A: 2.43%

Q: For `CCC(c1nnnn1C1CCCC1)N(Cc1cccs1)Cc1cc2cccc(C)c2[nH]c1=O` (stereo not given), which Potency is on record?
A: 23.1 µM (active)

Q: Which “activity change, negative = cytotoxicity” value does the source give for `Cc1cc(C)nc(NS(=O)(=O)c2ccc(NC(=O)c3cc(=O)c4ccc(C)c(C)c4o3)cc2)n1` here?
A: 10.1%

Q: With `COc1ccc(-c2cc(C(=O)N3CCN(c4ccc(F)cc4)CC3)no2)cc1` as the compound, how does the Potency read?
A: 18.4 µM (active)

Q: With `Fc1ccccc1COc1cccc2cccnc12` as the compound, how does the “activity change, negative = cytotoxicity” value read?
A: -13.5%

Q: For `CCCCC[C@H](C)N1C[C@@H](COCc2ccccc2)Oc2cc(N3CCC[C@@H]3CO)ccc2S1(=O)=O`, which “activity change, negative = cytotoxicity” value is on record?
A: 13.8%

Q: For `O=C1OCCOC2CCCc3oc(-c4ccccc4)c1c32` (stereo not given), which “activity change, negative = cytotoxicity” value is on record?
A: 29.6%

Q: For `Cc1nc(C(F)(F)F)ccc1C(=O)N1CCC1(C)C(=O)NS(=O)(=O)c1ccccc1` (stereo not given), which “activity change, negative = cytotoxicity” value is on record?
A: 2.14%

Q: With `CCc1nc2nc(C)cc(Nc3ccc(F)c(Cl)c3)n2n1` as the compound, how does the “activity change, negative = cytotoxicity” value read?
A: 1.62%

Q: Which Potency does the source give for `Fc1ccccc1COc1ccccc1CNCc1ccncc1` here?
A: 6.51 µM (active)

Q: With `CC1(Oc2ccccc2-c2ccno2)CCN(Cc2ccc(-c3ccccc3)o2)C1` (stereo not given) as the compound, how does the “activity change, negative = cytotoxicity” value read?
A: 0%

Q: Which “activity change, negative = cytotoxicity” value does the source give for `COc1ccc(-c2c(C)cc3oc(=O)cc(-c4ccccc4)c3c2C)cc1OC` here?
A: 0.0002%

Q: With `COc1cc(F)ccc1-c1cc(C(=O)NCC2CCCCC2)[nH]n1` as the compound, how does the “activity change, negative = cytotoxicity” value read?
A: 5.34%

Q: Which “activity change, negative = cytotoxicity” value does the source give for `COc1ccc(-c2coc3c(C(=O)NC(C)C)cccc23)c(C)c1` here?
A: -5.97%

Q: For `COC(=O)c1ccccc1NC(=O)c1cnn(-c2ccc(F)cc2)c1-n1cccc1`, which “activity change, negative = cytotoxicity” value is on record?
A: -36.6%

Q: For `CSc1ncnc2c1ncn2CCCNCc1ccco1`, which “activity change, negative = cytotoxicity” value is on record?
A: -0.21%

Q: For `O=C(Nn1cnc2ccccc2c1=O)c1ccccc1`, which “activity change, negative = cytotoxicity” value is on record?
A: -7.07%

Q: For `O=C(c1ccccc1)c1cc(-c2ccccn2)c(N2CCOCC2)s1`, which Potency is on record?
A: 8.2 µM (active)

Q: For `CC1(C(=O)NCc2ccc3c(c2)OCO3)CCN1CCc1ccccc1` (stereo not given), which “activity change, negative = cytotoxicity” value is on record?
A: -10.2%

Q: Which “activity change, negative = cytotoxicity” value does the source give for `OCCC#Cc1ccc(N2C(c3ccsc3)=Cc3ccc(F)cc3C2c2c[nH]c3ccccc23)cc1` (stereo not given) here?
A: -2.8%

Q: For `Cc1cc(-c2csc(N)n2)c(C)n1Cc1ccccc1`, which “activity change, negative = cytotoxicity” value is on record?
A: -1.04%

Q: Which Potency does the source give for `Cc1cccc2cc(CN(Cc3nnnn3Cc3ccccc3)C3CCCC3)c(=O)[nH]c12` here?
A: 20.6 µM (active)

Q: With `CC1(C)OC(=O)C2=C(CC(c3ccccc3)OC2CCc2ccccc2)O1` (stereo not given) as the compound, how does the “activity change, negative = cytotoxicity” value read?
A: -13.9%

Q: For `CSCCC(C(=O)NC(C)(C)C)n1c(-c2ccccc2)nc2ccccc21` (stereo not given), which “activity change, negative = cytotoxicity” value is on record?
A: -25.2%

Q: Which “activity change, negative = cytotoxicity” value does the source give for `COc1ccc(N2c3ccccc3CN(Cc3ccccc3)[C@@H](C)[C@H]2Cc2ccc(-c3ccccc3)cc2)cc1` here?
A: 2.89%

Q: With `Cc1cccc(C)c1NC(=O)COC(=O)c1c(C)nn(-c2ccccc2)c1C` as the compound, how does the “activity change, negative = cytotoxicity” value read?
A: -18.2%

Q: With `CNC(=O)C1CN(C(=O)c2cccc(S(=O)(=O)N3CCc4ccccc43)c2)c2ccccc2O1` (stereo not given) as the compound, how does the “activity change, negative = cytotoxicity” value read?
A: -22.8%

Q: Which “activity change, negative = cytotoxicity” value does the source give for `COc1ccc(NC(=O)N(C)C[C@@H]2OCc3cn(nn3)CCCC(=O)N([C@H](C)CO)C[C@H]2C)c(OC)c1` here?
A: -1.34%

Q: With `Clc1cccc(Cc2c(-c3cccc(Cl)c3)nc3ccc(Cl)cn23)c1` as the compound, how does the “activity change, negative = cytotoxicity” value read?
A: 12%

Q: With `CCN(CCN(C)C)C(=O)c1ccc2nc(C)c(N(C)C(=O)CCc3ccccc3)n2c1` as the compound, how does the “activity change, negative = cytotoxicity” value read?
A: 4.85%

Q: Which “activity change, negative = cytotoxicity” value does the source give for `Cc1ccccc1NC(=O)NNC(=O)OC(C)(C)C` here?
A: 15.7%

Q: For `CCN(CC)C(=O)C1=C(C)N(Cc2ccccc2)C(=O)C(CC(=O)NC(c2ccccc2)c2ccccc2)C1` (stereo not given), which “activity change, negative = cytotoxicity” value is on record?
A: 5.18%

Q: For `CSCCC(NC(=O)c1ccccc1)C(=O)N1CCN(Cc2ccc(Cl)cc2)CC1` (stereo not given), which Potency is on record?
A: 18.4 µM (active)

Q: For `CCOCCCNC(=O)C(NC(=O)CNC(=O)c1ccccc1)c1ccc(C)cc1` (stereo not given), which “activity change, negative = cytotoxicity” value is on record?
A: 0.549%

Q: For `CCOC(=O)N/N=C/c1cn(Cc2ccccc2Cl)c2ccccc12`, which Potency is on record?
A: 5.8 µM (active)

Q: For `COC(=O)[C@@]12C[C@@H](CC(=O)NCCCCc3ccccc3)C(=O)N(CCc3ccc(OC)c(OC)c3)C1=CCC(C)(C)C2`, which Potency is on record?
A: 16.4 µM (active)

Q: With `COCCCn1cc(CN2CC(N(C)C)CS2(=O)=O)nn1` (stereo not given) as the compound, how does the “activity change, negative = cytotoxicity” value read?
A: -8.55%

Q: With `C[C@H](NC(=O)CC[C@H]1O[C@@H](n2ccc(=O)[nH]c2=O)[C@H](O)[C@@H]1O)c1cccc2ccccc12` as the compound, how does the “activity change, negative = cytotoxicity” value read?
A: 14.5%

Q: Which “activity change, negative = cytotoxicity” value does the source give for `Cn1c(C(=O)NCCCN2CCN(c3cccc(Cl)c3)CC2)cc2c(=O)n(C)c3ccccc3c21` here?
A: 15.4%

Q: For `O=C(NC1C2CC3CC(C2)CC1C3)c1ccc(N2CCNCC2)c([N+](=O)[O-])c1` (stereo not given), which “activity change, negative = cytotoxicity” value is on record?
A: -24.8%
